Laboratory results as given in the supplement of paper PMC3334620.
The full ranking holds about 33,000 sequences; the median of “E-score (-0.5 to 0.5)” is about -0.041, and the highest 2% start at about 0.37. The entries come from a sample that favours the highest values as a whole.

target: T1, Ecm22 (UniProt Q05958); test: PBM E-score (8-mer binding enrichment) (E-score (-0.5 to 0.5)); higher = stronger / more preferred TF binding; conditions: protein concentration: 200 nM; construct: GST-full length
T1 sequence: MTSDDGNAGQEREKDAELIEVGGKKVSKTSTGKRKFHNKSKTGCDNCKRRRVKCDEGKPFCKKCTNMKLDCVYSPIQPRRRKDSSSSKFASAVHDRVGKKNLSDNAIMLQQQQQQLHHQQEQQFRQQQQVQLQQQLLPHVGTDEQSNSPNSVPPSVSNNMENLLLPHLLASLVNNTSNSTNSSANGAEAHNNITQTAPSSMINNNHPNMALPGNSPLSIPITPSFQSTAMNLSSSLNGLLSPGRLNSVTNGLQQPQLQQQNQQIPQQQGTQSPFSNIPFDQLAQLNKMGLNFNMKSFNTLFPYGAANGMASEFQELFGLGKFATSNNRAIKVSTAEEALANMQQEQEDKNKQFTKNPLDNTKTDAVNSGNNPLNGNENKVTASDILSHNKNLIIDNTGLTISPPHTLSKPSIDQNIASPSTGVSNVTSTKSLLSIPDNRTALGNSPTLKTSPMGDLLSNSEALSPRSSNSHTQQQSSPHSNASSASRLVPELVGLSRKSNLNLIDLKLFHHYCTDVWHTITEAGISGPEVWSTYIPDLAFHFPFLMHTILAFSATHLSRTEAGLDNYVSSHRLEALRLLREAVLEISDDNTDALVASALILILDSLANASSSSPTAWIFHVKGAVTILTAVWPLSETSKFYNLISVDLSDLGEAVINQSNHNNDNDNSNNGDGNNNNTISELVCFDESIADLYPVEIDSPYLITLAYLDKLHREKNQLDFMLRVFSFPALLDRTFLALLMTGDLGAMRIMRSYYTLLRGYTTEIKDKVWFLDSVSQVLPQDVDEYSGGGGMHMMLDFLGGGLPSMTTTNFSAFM
Protocol: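 Universal 'all 10-mer' protein binding microarrays (Agilent AMADID 015681) probed with GST-tagged S. cerevisiae TFs (full-length or DBD) made by in vitro transcription/translation (PURExpress), about 100-200 nM. Bound TF was detected with fluorescent anti-GST. Each ungapped 8-mer (which stands for itself and its reverse complement) is scored by the PBM enrichment score (E-score), a modified Wilcoxon-Mann-Whitney statistic from -0.5 to +0.5, computed with the Universal PBM Analysis Suite. Scale: above 0.35 generally sequence-specific binding.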

| Sequence | PBM E-score |
| --- | --- |
| GCAGGGGC | -0.243 |
| ACCACAAC | 0.0744 |
| AGATCAGC | -0.106 |
| CTACGAGC | 0.413 |
| CGTACGTA | 0.367 |
| TCCTTAAA | -0.1 |
| AGCGGGAG | -0.188 |
| CAATACGC | -0.0345 |
| AAACGGCC | 0.29 |
| CTCGCACC | 0.31 |
| CTGGGAAC | 0.132 |
| CACTGCTG | -0.147 |
| CACGTTTA | 0.256 |
| GGGAACCC | 0.0178 |
| AGGTCTGC | -0.195 |
| GGTACCCA | -0.145 |
| AACGAATG | 0.429 |
| CCGAGTAA | 0.256 |
| AACGAACT | 0.354 |
| AGAACGAC | 0.425 |
| CGGATTTC | 0.0823 |
| AAGCTCGT | 0.38 |
| ACGGCGAC | 0.21 |
| GTTCCGTA | 0.389 |
| GACGTTTA | 0.303 |

| Sequence | PBM E-score |
| --- | --- |
| AAACGATC | 0.423 |
| TCGATCAA | 0.0228 |
| AAATCGTG | 0.0433 |
| AGACTTAT | -0.104 |
| GCGAACAC | 0.0536 |
| CACCCCCG | -0.2 |
| ATAGACAT | -0.0449 |
| ATTTATAA | 0.0523 |
| AACGGGCT | 0.16 |
| CCAACGAA | 0.0596 |
| CAGTCGTC | -0.109 |
| CGAGGACA | 0.0726 |
| ACTTACGA | 0.393 |
| ATACGATA | 0.458 |
| CGGGAACC | 0.0199 |
| GTCCGTCA | -0.131 |
| CTAAACAG | -0.109 |
| ATTCCCAG | -0.0258 |
| TAAAGCGA | 0.213 |
| CCCTCCAG | -0.206 |
| ACGAGATA | 0.346 |
| AAAATACC | 0.0602 |
| AGTCGTCA | -0.236 |
| GCTCGTAA | 0.451 |
| ACGAGCCA | 0.404 |

| Sequence | PBM E-score |
| --- | --- |
| AAGCCATA | -0.0528 |
| AATATACA | 0.104 |
| ACCGAGCT | 0.235 |
| AGAGGCCA | -0.203 |
| GCCGTTAA | 0.24 |
| GACGAGTC | 0.115 |
| ATACGTAA | 0.278 |
| ATTAAACG | 0.449 |
| CTTTCGCA | 0.00706 |
| AGACCAGC | -0.283 |
| ATTCGTAG | 0.325 |
| CCATGAGA | -0.118 |
| CCATCGTC | 0.00759 |
| CGCGATCA | 0.179 |
| ACACTGCG | 0.0708 |
| AACGAAGT | 0.419 |
| ATGCTGAG | -0.31 |
| GTGTTTCA | -0.0721 |
| AGACGAGG | 0.202 |
| AGTTGAAC | 0.0747 |
| CTCACGAC | -0.0734 |
| GGCGATAC | 0.0112 |
| ACCGTACA | 0.371 |
| AGTCGTAA | 0.395 |
| CGGCGTTA | 0.0563 |

| Sequence | PBM E-score |
| --- | --- |
| AGTCGCTC | 0.177 |
| GGGCCGTA | 0.333 |
| GTCGTAAC | 0.397 |
| TCGTACAA | 0.49 |
| CTTTTCCA | -0.271 |
| GACGTTCC | 0.141 |
| ATTTACGC | 0.0401 |
| GGCCGACC | -0.224 |
| CAGAACGC | -0.0854 |
| CGTTCAAG | 0.335 |
| GCAGGACA | -0.0743 |
| CTTTACCA | -0.226 |
| ACGAGCGA | 0.409 |
| AAAAAGGG | -0.092 |
| CATACGCC | 0.182 |
| ATAAGGAG | -0.0163 |
| CCGAGATA | 0.186 |
| CACGAGTA | 0.157 |
| AACGTTTA | 0.319 |
| ACGCGGTG | -0.00032 |
| ATCATACG | 0.404 |
| GAAATTGC | 0.0049 |
| ATCATAGC | -0.0799 |
| AGCTGTAT | -0.124 |
| ATACGTAC | 0.342 |

| Sequence | PBM E-score |
| --- | --- |
| CCGGTCAC | -0.0785 |
| ACCGAGTA | 0.286 |
| GAGTCGTA | 0.43 |
| ATTTCGTC | 0.0861 |
| GGCGCCCA | -0.0786 |
| GTTCACCA | 0.0888 |
| CCTGTACC | -0.0544 |
| ACGCGGGA | 0.062 |
| ATCAAGGG | -0.149 |
| AGGAAGGG | -0.211 |
| CTACAGTC | -0.0606 |
| AAGAGTAT | -0.113 |
| ACAAATTC | 0.0192 |
| GGCACCGA | -0.0384 |
| CACGATAG | -0.065 |
| GGTACAAA | -0.0856 |
| ACGTATGA | 0.17 |
| AATGCAGC | -0.147 |
| GATATAAC | 0.156 |
| CCGAGCCG | 0.227 |
| ATAACGAA | 0.185 |
| TCATACCA | -0.0984 |
| ATTTTACG | 0.392 |
| TTACGGAA | 0.266 |
| ACTAAACA | -0.273 |

| Sequence | PBM E-score |
| --- | --- |
| ACGAGAGC | 0.399 |
| GCACGAGA | 0.127 |
| GGACGAAA | 0.108 |
| CTCGGTTA | 0.383 |
| AGCGAGTA | 0.363 |
| CCGAGCGG | 0.202 |
| TGGTACCA | -0.0735 |
| ACCCCGAC | -0.0233 |
| GCTGGGGA | -0.211 |
| ATACGACC | 0.473 |
| ATTACGTG | -0.0556 |
| GATACGAA | 0.445 |
| GCGACGGA | 0.124 |
| AATACGAA | 0.419 |
| GAATCGAC | 0.163 |
| ACGAGCAT | 0.365 |
| CATGTACA | -0.0676 |
| ATCGTTCG | 0.373 |
| CGCAAGCC | 0.0725 |
| TCGTAACA | 0.425 |
| ACCTCGTG | 0.251 |
| ACGGGGCA | 0.114 |
| GGTTCGTA | 0.443 |
| CTTCGTAC | 0.477 |
| ATATAGGC | -0.00233 |

| Sequence | PBM E-score |
| --- | --- |
| AGCGAACA | 0.198 |
| ATACGACG | 0.485 |
| AGAGGCGA | -0.00468 |
| AGAGGGGG | -0.0644 |
| CATACGAA | 0.451 |
| ACCCTACG | -0.142 |
| ACGAGCTC | 0.39 |
| ACATTCGT | 0.37 |
| CCGACGGA | 0.0916 |
| AGCGACAT | 0.214 |
| TGAACAAA | 0.165 |
| AACGTATC | 0.127 |
| CAGTTCCG | 0.14 |
| ACGACGAT | 0.325 |
| GGCGTAGA | 0.0225 |
| CGTTCCCC | 0.428 |
| GAGTCGGA | 0.0868 |
| CGGTACCG | 0.234 |
| AGCGGGTA | 0.107 |
| TCCGAACA | 0.0654 |
| ACCGTCTG | -0.112 |
| AGTTCGTC | 0.207 |
